# Measurements published in the OligoGym collection.
# Assays:
# Test in all cases: pooled miR-30 sensor sort-seq; sequence = guide strand
# Settings in all cases: shRNA
# [1] = target: VDAC1
# [2] = target: VDAC3
# [3] = target: VGLL2
# [4] = target: VAX1
# [5] = target: VAMP8
# [6] = target: WFDC12
# [7] = target: WRB
# [8] = target: WRAP73
# [9] = target: WNT4
# [10] = target: XAGE3
# [11] = target: WNT16
# [12] = target: YARS
# [13] = target: YWHAG
# [14] = target: ZBTB8A
# [15] = target: ZDHHC6
# [16] = target: ZKSCAN4
# [17] = target: ZIC5
# [18] = target: ZMAT2
# [19] = target: ZHX1
# [20] = target: ZMAT5
# Also: reference of the scale not given here.
sequence,measurement,setting,value
TTCTCTGTAAACGTCAGGCCGT,sensor-assay potency score (higher = more potent),[1],-0.7
TTCATTTCTCTTCACTTCCAGG,sensor-assay potency score (higher = more potent),[2],-0.789
TAATGTTCGTCTCTTCTTCCTC,sensor-assay potency score (higher = more potent),[3],-0.332
TTCTTCTGCTTGGTGCGCCGGT,sensor-assay potency score (higher = more potent),[4],-0.49
TTATATTTGGTTTCTAGGTTGC,sensor-assay potency score (higher = more potent),[2],-0.0958
ATTCACATTAGTGTGAAGCTGG,sensor-assay potency score (higher = more potent),[1],0.0233
TTTACTTTTGTTACAATCCTCA,sensor-assay potency score (higher = more potent),[4],-0.228
TTTTGTTTTTTTATCCCGCGTT,sensor-assay potency score (higher = more potent),[4],-0.396
TATCAGTGTAAGCATGACCAGA,sensor-assay potency score (higher = more potent),[2],-0.976
TTTTGTTTTCAAATCAAGCTTT,sensor-assay potency score (higher = more potent),[1],-0.155
TATCCTAAACCTATCAGGCTGG,sensor-assay potency score (higher = more potent),[1],-0.545
TCTTCCACAGTAATCTCGGTGC,sensor-assay potency score (higher = more potent),[1],-0.38
TTACTTTTGTTACAATCCTCAG,sensor-assay potency score (higher = more potent),[4],-1.22
TAGTGTATTGTCGGTATTCCAT,sensor-assay potency score (higher = more potent),[1],-0.621
TAGGTGAGAAGGATGAATCGAA,sensor-assay potency score (higher = more potent),[1],0.744
TCTCGGACCAGGATCCGGCGGC,sensor-assay potency score (higher = more potent),[4],-0.716
TTTCAGGTCTATCTTGACCATG,sensor-assay potency score (higher = more potent),[2],-1.45
TTGTCTGTGTTCCATTTCTGGG,sensor-assay potency score (higher = more potent),[2],-1.15
TTCAATCTTCTCATTCACCTTC,sensor-assay potency score (higher = more potent),[2],0.828
TTTGTTTTTTTATCCCGCGTTT,sensor-assay potency score (higher = more potent),[4],-0.944
TCTGGTAGATAGAACCTCCAAA,sensor-assay potency score (higher = more potent),[2],-0.313
TCTATATCAACATTACTGCCAA,sensor-assay potency score (higher = more potent),[2],-0.2
TTCTTTTGTTTTTTTATCCCGC,sensor-assay potency score (higher = more potent),[4],-0.672
TTGGTTTTCAGGTCTATCTTGA,sensor-assay potency score (higher = more potent),[2],0.398
TTTTCGAGCCACCTTCTGCGAT,sensor-assay potency score (higher = more potent),[5],-1.17
TTTGTTTTCAAATCAAGCTTTA,sensor-assay potency score (higher = more potent),[1],-0.535
TTCACTTTAGCCGAGAAGCAGG,sensor-assay potency score (higher = more potent),[1],-0.473
TTAAACATAACTCAGTCTTTGG,sensor-assay potency score (higher = more potent),[3],-0.689
TATAATCACACTACCTAACAAA,sensor-assay potency score (higher = more potent),[3],-1.39
TTACTGTTTCCTGCTGTCCAGG,sensor-assay potency score (higher = more potent),[1],-1.19
TTCTTTATTGTTGGTCCGGGAG,sensor-assay potency score (higher = more potent),[4],-1.06
TTGGGCAGGATGATCTCTCGGA,sensor-assay potency score (higher = more potent),[4],-0.0889
TCTGAGTGTATCCTAAACCTAT,sensor-assay potency score (higher = more potent),[1],-0.562
TTAGAGTCTGAGTGTATCCTAA,sensor-assay potency score (higher = more potent),[1],-0.253
TGGAACTCCATCTCCAGCCGAT,sensor-assay potency score (higher = more potent),[4],-1
TACTTTTGTTACAATCCTCAGC,sensor-assay potency score (higher = more potent),[4],-0.412
TAGAGTATTGTCTGTGTTCCAT,sensor-assay potency score (higher = more potent),[2],-0.216
TTGTCAGCTGGGCAAACCCCTG,sensor-assay potency score (higher = more potent),[6],-1.97
TAGTGTTGTTCTTTTAACCATA,sensor-assay potency score (higher = more potent),[7],-0.891
TAATACTATACAACTCTTGCTC,sensor-assay potency score (higher = more potent),[7],0.423
TCGTCCATCATGTTGACTGTGG,sensor-assay potency score (higher = more potent),[7],-0.317
TCACATTTCGTACAGATCGAGG,sensor-assay potency score (higher = more potent),[7],-1.13
TATTTACTCTCTGAGCTCGGGA,sensor-assay potency score (higher = more potent),[8],-0.387
TCGAGTGTGGAGCAGTTCCAGC,sensor-assay potency score (higher = more potent),[9],-1.25
TTGTGCACAAGGACCAGACGGT,sensor-assay potency score (higher = more potent),[8],0.172
TTACAGACTAAAATCCAACAGG,sensor-assay potency score (higher = more potent),[7],-0.429
TGCACTGTCCTGTCACAGCCGC,sensor-assay potency score (higher = more potent),[9],-1.01
TTTAAGTCAAATATCTTAGATA,sensor-assay potency score (higher = more potent),[10],-0.923
TTATCTTCTACACAGTAGTTGG,sensor-assay potency score (higher = more potent),[11],-1.09
TTGAACTGTGCGTTGCGTGGCA,sensor-assay potency score (higher = more potent),[9],0.0724
TACACCAGGTCCTCATCTGTGT,sensor-assay potency score (higher = more potent),[9],-0.668
TACGTGGACAACAACCGGCCAT,sensor-assay potency score (higher = more potent),[8],-0.35
TCTACTGACATCAACTTGGCGA,sensor-assay potency score (higher = more potent),[11],-0.481
TTGCTGAGGAGGGCCATCGAGT,sensor-assay potency score (higher = more potent),[8],-1.36
TTGCGTGGCACCAGTGCCCTGG,sensor-assay potency score (higher = more potent),[9],-0.464
TTGCTCTGTCGGTAACAGGTTT,sensor-assay potency score (higher = more potent),[8],-1.05
ATATCTGGCAAACTCGTCCATC,sensor-assay potency score (higher = more potent),[7],-0.952
TACTATACAACTCTTGCTCAAC,sensor-assay potency score (higher = more potent),[7],-0.82
TTTCTCGCACGTCTCCTCCTCT,sensor-assay potency score (higher = more potent),[9],-0.548
TTGGGAATGTTGTCGTTCCTTG,sensor-assay potency score (higher = more potent),[8],-0.237
TTATACACCACTATCTTGGGAT,sensor-assay potency score (higher = more potent),[8],0.881
TAACAGGTTTCAGTGTCTGTAA,sensor-assay potency score (higher = more potent),[8],-0.596
AAGGAGTCGAGTGTGGAGCAGT,sensor-assay potency score (higher = more potent),[9],-0.667
ATGACTTCCAGGTTCCGCTTGC,sensor-assay potency score (higher = more potent),[9],-0.442
TTCGGGTTTGCTCTGTCGGTAA,sensor-assay potency score (higher = more potent),[8],-0.662
TACATATTTACAAAAATGCTTT,sensor-assay potency score (higher = more potent),[8],-1.06
TTATCTTGGCTAATTGAGCTGT,sensor-assay potency score (higher = more potent),[7],-0.0399
TTGGACGTCTTGTTGCATGTGC,sensor-assay potency score (higher = more potent),[9],0.653
TTGCACATCTGCACCTGCCTCT,sensor-assay potency score (higher = more potent),[9],0.262
TTGCATCCAAACACGAAGCTGA,sensor-assay potency score (higher = more potent),[7],0.58
TTAAATACAAAACACAAGTTGA,sensor-assay potency score (higher = more potent),[7],-0.499
AAATCTAGGAACTTTCTGCTGA,sensor-assay potency score (higher = more potent),[11],0.396
TGGAATTTGCAGCTGCAGCGTT,sensor-assay potency score (higher = more potent),[9],-0.943
TTGGCTAATTGAGCTGTCCGAG,sensor-assay potency score (higher = more potent),[7],-0.552
TTGAGCTTATCCGTCATCTTGT,sensor-assay potency score (higher = more potent),[7],0.602
TAATCTTTGCAGTCGCGCCGTT,sensor-assay potency score (higher = more potent),[8],-0.556
TTGTCAGAGCATCCTGACCACT,sensor-assay potency score (higher = more potent),[9],-1.18
TTTCGGGTTTGCTCTGTCGGTA,sensor-assay potency score (higher = more potent),[8],-0.96
TACACATCTAGTGTGTACTCTT,sensor-assay potency score (higher = more potent),[12],-0.195
TATAGAAGCACACAGAAGCATG,sensor-assay potency score (higher = more potent),[12],-1.29
TTTAAGTTTTCTTTTCATCTGA,sensor-assay potency score (higher = more potent),[13],0.297
TTAAGTTTTCTTTTCATCTGAA,sensor-assay potency score (higher = more potent),[13],0.563
TAAAGTAGCCGCTACTAGCGAA,sensor-assay potency score (higher = more potent),[14],-0.929
TTTGTCTCCATATAACCAGTAT,sensor-assay potency score (higher = more potent),[15],-0.758
ATTTTGTCTCCATATAACCAGT,sensor-assay potency score (higher = more potent),[15],-1.42
TTCATGCTTGAACAGAGCCTTC,sensor-assay potency score (higher = more potent),[16],-1.41
TTCAATAAGACTTCTATTCCGT,sensor-assay potency score (higher = more potent),[16],0.355
TGAATCTTCATGTGCTTCCTCA,sensor-assay potency score (higher = more potent),[17],-0.349
TTGACTGGAGGCAAGTCCCTGC,sensor-assay potency score (higher = more potent),[16],0.176
AACCTGGAGAACTCTATCGTGT,sensor-assay potency score (higher = more potent),[16],-0.756
TTCTCTTTCTTGTACGCTTTGG,sensor-assay potency score (higher = more potent),[18],-0.566
TTCTTCTTCTCTGTAAACCAAG,sensor-assay potency score (higher = more potent),[19],-1.18
TTCCACAGTCTTCACATTCATA,sensor-assay potency score (higher = more potent),[16],-1.13
TTTATCACCATGAATCCTCTGA,sensor-assay potency score (higher = more potent),[16],0.54
TTGGTGGTGGTGTAGCCCGAGA,sensor-assay potency score (higher = more potent),[17],-1.57
TACCATTGCATCTTCTCTGCAG,sensor-assay potency score (higher = more potent),[16],0.382
TGAGCTGTGACTGAAGACCTTA,sensor-assay potency score (higher = more potent),[16],0.0781
ATCTCGGAACATGTCGTACCAG,sensor-assay potency score (higher = more potent),[20],-1.24
TTTAGGTCCTACAACTTCCAGA,sensor-assay potency score (higher = more potent),[16],-0.127
TGTCATATTCTGAAGCGGCTGG,sensor-assay potency score (higher = more potent),[17],0.253
TTCTCTGATGTTTCTTTCCATT,sensor-assay potency score (higher = more potent),[18],-1.41
TTTGTCACAGCCTCGAATCTTG,sensor-assay potency score (higher = more potent),[17],-0.0738
TAGTAGGGCTTGTCACTGGTGT,sensor-assay potency score (higher = more potent),[17],-0.153
TTGGATTCCAAGTCCACCTTGT,sensor-assay potency score (higher = more potent),[18],0.567
TTATGATGAACTGCAATCCGTT,sensor-assay potency score (higher = more potent),[19],-0.993
TGAACTTTGAGCAAAACTCTTT,sensor-assay potency score (higher = more potent),[16],-0.0856
AAAATCATAATCCTTCTGCTTC,sensor-assay potency score (higher = more potent),[18],-0.213
TCATCTTCAGTCTCAGAGGTGG,sensor-assay potency score (higher = more potent),[17],-0.487
TTTCTCTTTCTTGTACGCTTTG,sensor-assay potency score (higher = more potent),[18],-0.653
TTAAACTGAACATTTCTTCTAC,sensor-assay potency score (higher = more potent),[19],0.706
TTCTTTTCTCTCTCTTCCGTGA,sensor-assay potency score (higher = more potent),[18],-0.461
TGTATGAGTACGCTTGTGGATC,sensor-assay potency score (higher = more potent),[17],-1.35
TACCTCTGCAATCTGTGCCCTC,sensor-assay potency score (higher = more potent),[18],-0.418
TTCTTGTTGACCTCAAAACGTT,sensor-assay potency score (higher = more potent),[18],-0.905
TTTCTTGTACGCTTTGGCCTTT,sensor-assay potency score (higher = more potent),[18],-0.519
TAGTCTGTATTTCACCACCAAG,sensor-assay potency score (higher = more potent),[16],-1.77
TTCCTCAAAATCATAATCCTTC,sensor-assay potency score (higher = more potent),[18],0.481
TTCTGCTTTCTTTGTAACCTGC,sensor-assay potency score (higher = more potent),[16],-0.00454
TTGCAGATGAGCTCCTGCTTGA,sensor-assay potency score (higher = more potent),[17],-0.229
ATGAGTACGCTTGTGGATCTTG,sensor-assay potency score (higher = more potent),[17],-0.744
